FBA Mtb inh: inhibits M. tuberculosis FBA enzyme. 2.3% of 360,000 active. inhibition, % at 1 µM. P9WQA3. purified M. tuberculosis FBA, fluorescence read-out; in the data active = inhibition above about 27%
RecA intein inh: Mtb RecA intein splicing inhibition | inhibition, % (concentration not given with the values) | cell-free RecA intein splicing, fluorescence | AID 2221 | P9WHJ3 | 0.75% of 290,000 active; in the data active = inhibition above about 30%
Target sequence (P9WHJ3 whole entry, looked up): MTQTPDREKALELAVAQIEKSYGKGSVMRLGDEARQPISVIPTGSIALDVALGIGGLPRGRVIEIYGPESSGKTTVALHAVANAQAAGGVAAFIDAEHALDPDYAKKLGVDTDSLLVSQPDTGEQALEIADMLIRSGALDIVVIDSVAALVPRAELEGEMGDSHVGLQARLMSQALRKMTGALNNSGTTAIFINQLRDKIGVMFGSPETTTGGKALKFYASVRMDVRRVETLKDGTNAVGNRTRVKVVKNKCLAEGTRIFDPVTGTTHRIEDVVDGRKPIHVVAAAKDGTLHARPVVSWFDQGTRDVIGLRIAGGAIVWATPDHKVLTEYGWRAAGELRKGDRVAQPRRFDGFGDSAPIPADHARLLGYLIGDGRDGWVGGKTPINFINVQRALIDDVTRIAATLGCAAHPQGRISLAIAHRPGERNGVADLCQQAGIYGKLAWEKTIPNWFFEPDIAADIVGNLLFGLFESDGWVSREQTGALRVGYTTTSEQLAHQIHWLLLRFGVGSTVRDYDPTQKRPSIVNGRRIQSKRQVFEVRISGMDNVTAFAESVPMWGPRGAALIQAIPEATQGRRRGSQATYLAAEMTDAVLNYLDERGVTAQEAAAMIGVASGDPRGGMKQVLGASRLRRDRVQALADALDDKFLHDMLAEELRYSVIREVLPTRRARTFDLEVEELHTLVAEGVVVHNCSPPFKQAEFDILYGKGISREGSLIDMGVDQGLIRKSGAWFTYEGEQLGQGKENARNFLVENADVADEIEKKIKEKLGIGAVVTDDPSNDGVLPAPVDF
GDH-TPI counter: inhibits GDH-TPI coupling enzymes, artifact for Mtb FBA screen; GDH-TPI coupled enzyme counterscreen, NADH absorbance; inhibition, % at 4.8 µM; 1.2% of 360,000 active; AID 588335
CCHFV vOTU inh: CCHFV vOTU protease inhibition; inhibition, % at 11.5 µM; 0.55% of 370,000 active; Pep-AMC fluorescence; AID 651958
Mtb bLac sens: beta-lactam sensitization of Mtb H37Rv; M. tuberculosis H37Rv growth with meropenem, percent inhibition; inhibition, % at 25 µM; 0.27% of 330,000 active; call rule not given here;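 also: growth measured after seven days incubation then overnight dye step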
Numbers stand for hits; i = inactive; nt = no result shown; + = active, no number. Shown are actives, neighbours in structure and some others; about 4.2% of the full set was active somewhere. Rule as the data show it, unless noted: active = inhibition above about 30%; inactive = the rest.

SMILES	FBA Mtb inh	RecA intein inh	GDH-TPI counter	CCHFV vOTU inh	Mtb bLac sens
Cc1ccc(-c2nn(CCC#N)cc2C=C(C#N)C#N)cc1	i	i	33.5	i	i
O=c1cc(-c2ccccc2)oc2c1ccc1ccccc12	nt	nt	nt	i	nt
CC(C)C(=O)c1ccc(O)c(O)c1	i	i	37.7	i	i
Cc1ccc2nc3c(cc(C(=O)NCCc4ccccc4)c(=N)n3CCN3CCOCC3)c(=O)n2c1	188	i	i	nt	i
Cc1c(OCC(=O)C(C)(C)C)ccc2c3c(c(=O)oc12)CCCC3	i	i	i	i	i
O=C(N[C@@H](Cc1cccnc1)C(=O)N1CCC[C@H]1C(=O)NCc1ccccc1)c1ccccc1	nt	nt	nt	i	nt
CNc1cnc(-c2ccc(F)c(F)c2F)cn1	166	nt	i	i	nt
Nc1ccn([C@@H]2O[C@H](C(=O)N[C@H](Cc3ccccc3)C(=O)NCC(=O)N3CCOCC3)[C@@H](O)[C@H]2O)c(=O)n1	nt	nt	nt	i	nt
Oc1ccc(/C(Cc2ccc3ccccc3n2)=N\Nc2ccccc2)c(O)c1	i	47	i	i	i
COc1cc(C(=O)N/N=C/c2cn(Cc3ccccc3)c3ccccc23)ccc1O	i	i	37	i	i
NC(=O)C1CCN(C(=O)COc2ccc3ccccc3c2)CC1	i	i	i	i	i
COC(=O)C[C@@H]1CC[C@@H]2[C@H](COc3ccc(NC(=O)c4cccc(OC)c4)cc3C(=O)N2C)O1	nt	nt	nt	i	nt
COc1ccc(/C=C/C(=O)NC(=S)NNC(=O)c2cccs2)cc1OC	i	i	i	i	i
Cc1ccc(S(=O)(=O)N2CC(CBr)=CCC2c2ccccc2)cc1 (stereo not given)	nt	nt	nt	i	nt
N#Cc1nc(COc2ccccc2Cl)oc1NCc1ccc(F)cc1	i	i	i	i	i
CCOc1ccc(N(CC(=O)Nc2c(C)n(C)n(-c3ccccc3)c2=O)S(=O)(=O)c2ccc(C(C)(C)C)cc2)cc1	nt	nt	nt	i	nt
CC(=O)Nc1ccc2c3c(cccc13)C(=O)N(c1ccccc1)C2=O	+	i	i	i	i
FC(F)(F)c1cc(CCN2CCNC[C@@H]2c2ccccc2)cc(C(F)(F)F)c1	i	nt	i	i	i
CCCSc1nnc(-c2ccco2)n1C	nt	nt	nt	i	nt
Cc1ccc(C2Nc3ccc4ccccc4c3C3=C2C(=O)CC(C)(C)C3)o1 (stereo not given)	i	i	i	nt	i
CN1C(=O)C(=Cc2ccc(N3CCCCCC3)cc2)C(=O)N(C)C1=O	i	i	54.5	i	i
CN(C)c1ccc(/C=N/NC(=O)CNC(=O)c2ccncc2)cc1	i	i	32.8	i	i
O=[N+]([O-])c1cccc(-c2nnc(-c3ccccc3F)o2)c1	i	i	i	i	i
CCN(CC)CCNc1ncnc2c1sc1nc(N3CCOCC3)c3c(c12)CCCC3	i	i	35	i	i
COc1cc(OC)cc(-c2c(C#Cc3ccsc3)c3cc(-c4ccccc4OC)ccc3n2C)c1	i	nt	39.5	i	i
SMILES	FBA Mtb inh	RecA intein inh	GDH-TPI counter	CCHFV vOTU inh	Mtb bLac sens
COCCNC(=S)N/N=C/c1ccc(-c2ccc([N+](=O)[O-])cc2)o1	i	i	32.5	i	i
CN1C(=O)C(CC(=O)O)S/C1=N\N=C\c1ccc(O)cc1O (stereo not given)	i	i	52	i	i
Cc1nn(CC(=O)Nc2ccc3c(c2)nc(CCN2CCCCC2)n3C)c(=O)c2ccccc12	i	i	i	i	i
CC(=O)CC[C@H]1CC[C@]2(CCCN(C(=O)c3ccno3)C2)O1	nt	nt	nt	i	nt
Cc1cc(C(=O)N/N=C/c2ccc(OCc3ccccc3)cc2)c(C)o1	i	i	i	i	i
Cc1ccc(Nc2c(-c3ccc(N4CCOCC4)cc3)nc3ncccn23)cc1	i	i	31	i	i
CCCC[C@H](C(=O)N(C)c1ccccc1)[C@@H](O)c1ccc2ccccc2c1	nt	nt	nt	i	nt
CCOC(=O)c1cc2c(=O)[nH]ccc2nc1C	120	i	i	i	i
CC(C)=CCn1c2ccc(NC(=O)Nc3cccnc3)cc2c(=O)n1C	141.4	nt	i	i	nt
COc1cc(C(NC(=O)C(F)(F)F)C2CCCC=C2c2ccccc2)cc(OC)c1OC (stereo not given)	nt	nt	nt	i	nt
O=C(Oc1ccc2ccccc2c1)c1cncc(Br)c1	i	i	i	i	i
CCNC(=O)/C(C#N)=C/c1c(N2CCCCCC2)nc2ccccn2c1=O	135	i	i	i	i
COC(=O)[C@]12C[C@H](CC(=O)NCc3cccc4ccccc34)C(=O)N(CCc3ccc(OC)c(OC)c3)C1=C[C@H](COCc1ccccc1)O[C@@H]2C	nt	nt	nt	i	nt
Cc1cc2oc(=O)c3c(c2cc1OCc1nn[nH]n1)CCCC3	i	nt	i	i	i
CCN(CC)c1ccc(Nc2cc3n(c(=O)n2)CCc2cc(OC)c(OC)cc2-3)cc1	i	i	38	i	i

Screens deposited in PubChem BioAssay by several laboratories.
